Results as given in the supplement of paper PMC6805474.

Key:
[1] = test system: Schistosoma mansoni schistosomula (NMRI); test: phenotypic severity score (0-4); higher = more antischistosomal effect, active = 2 or more; settings: 10 µM
[2] = test system: Schistosoma mansoni schistosomula (Liberian); test: drug effect (1 - score/DMSO control score) (fraction); higher = more antischistosomal effect, active = 0.5 or more; extreme values may be limits of the assay; settings: 10 µM
Summary of the method: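 Drug effect was calculated by comparing the mean score of the test wells with the mean score of the DMSO wells, and any negative value was set to zero. Duplicate wells of 50 Liberian-strain S. mansoni schistosomula, mechanically transformed from cercariae and pre-incubated at least 12 h, received 10 µM compound in Medium 199 with 5% FCS at 37 °C, 5% CO2, with 0.1% DMSO in the comparison wells. Visual scoring at 10× took place at 24, 48 and 72 h on a quarter-point scale from 3 (normal) to 0 (dead), and a plate counted only if its DMSO wells averaged at least 2.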

[3] = test system: Schistosoma mansoni schistosomula (LE); test: XTT viability relative to DMSO control; higher = more viable (less active); settings: 72 h; 10 µM
Description: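 XTT/PMS was then added for a further 24 h (72 h total) and A450 was read. % viability = (sample - heat-killed control)/(DMSO control - heat-killed control) x 100, from duplicate wells in two independent experiments.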
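Wherever phenotypic severity score (0-4) is given: visual microscopic scoring of shape, motility and density changes versus 0.5% DMSO solvent controls, one point per descriptor, degeneracy or death scored 4, mean of duplicate wells.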

Cc1cccc(Cn2ccc(NC(=O)c3ccc4c(c3)OCO4)n2)c1
inactive: phenotypic severity score ([1]; 24 h) 0 | phenotypic severity score ([1]; 48 h) 0 | phenotypic severity score ([1]; 72 h) 0 | drug effect ([2]; 24 h) 0.0556 | drug effect ([2]; 48 h) 0.125 | drug effect ([2]; 72 h) < 0

CCOc1ccc(-c2nc(CNCCc3ccc(F)cc3)cs2)cc1
inactive: phenotypic severity score ([1]; 24 h) 0 | phenotypic severity score ([1]; 48 h) 0 | phenotypic severity score ([1]; 72 h) 0 | drug effect ([2]; 24 h) 0.273 | drug effect ([2]; 48 h) 0.4
active: drug effect ([2]; 72 h) 0.632

Cc1nn2c(O)c3c(nc2c1-c1ccc(F)cc1)CCCC3
active: drug effect ([2]; 72 h) 0.509
inactive: phenotypic severity score ([1]; 24 h) 0 | phenotypic severity score ([1]; 48 h) 0 | phenotypic severity score ([1]; 72 h) 0 | drug effect ([2]; 24 h) 0.409 | drug effect ([2]; 48 h) 0.45

COc1ccc(-c2onc(C(F)(F)F)c2-c2ccc(Cl)cc2)c(O)c1
inactive: phenotypic severity score ([1]; 24 h) 0 | phenotypic severity score ([1]; 48 h) 0 | phenotypic severity score ([1]; 72 h) 0 | drug effect ([2]; 24 h) 0.15 | drug effect ([2]; 48 h) 0.167 | drug effect ([2]; 72 h) 0.188

N=C(N)Nc1ccc(-c2ccc(-c3ccc(NC(=N)N)cc3Cl)o2)c(Cl)c1
inactive: phenotypic severity score ([1]; 24 h) 0 | phenotypic severity score ([1]; 48 h) 0 | phenotypic severity score ([1]; 72 h) 0 | drug effect ([2]; 24 h) 0.0526 | drug effect ([2]; 48 h) 0.111 | drug effect ([2]; 72 h) 0.125

FC(F)(F)c1cc(NCCc2ccccc2)nc(-c2ccccn2)n1
inactive: phenotypic severity score ([1]; 24 h) 1 | drug effect ([2]; 24 h) 0.05 | drug effect ([2]; 72 h) 0.394
active: phenotypic severity score ([1]; 48 h) 2 | phenotypic severity score ([1]; 72 h) 4 | drug effect ([2]; 48 h) 0.514

COC(=O)c1c(NC(=O)c2cc3ccccc3oc2=O)sc2c1CCN(Cc1ccccc1)C2
inactive: phenotypic severity score ([1]; 24 h) 0 | drug effect ([2]; 24 h) 0.4 | drug effect ([2]; 48 h) 0.222
active: phenotypic severity score ([1]; 48 h) 3 | phenotypic severity score ([1]; 72 h) 2 | drug effect ([2]; 72 h) 0.556

CC(C)(C)c1ccc(N[C@@H]2CCCC[C@H]2NC(=O)c2ccco2)cc1
inactive: phenotypic severity score ([1]; 24 h) 0 | phenotypic severity score ([1]; 48 h) 0 | phenotypic severity score ([1]; 72 h) 0 | drug effect ([2]; 24 h) < 0 | drug effect ([2]; 48 h) < 0 | drug effect ([2]; 72 h) 0.111

Cc1[nH]c2cc(F)cc(F)c2c(=O)c1-c1ccc(Oc2ccc(OC(F)(F)F)cc2)cc1
active: phenotypic severity score ([1]; 24 h) 2 | phenotypic severity score ([1]; 48 h) 4 | phenotypic severity score ([1]; 72 h) 4 | drug effect ([2]; 48 h) 0.778 | drug effect ([2]; 72 h) 0.75
inactive: drug effect ([2]; 24 h) 0.45

COc1cccn2c(C(=O)N3CCCCC3)c(C(F)(F)F)nc12
inactive: phenotypic severity score ([1]; 24 h) 0 | phenotypic severity score ([1]; 48 h) 0 | phenotypic severity score ([1]; 72 h) 0 | drug effect ([2]; 24 h) 0.182 | drug effect ([2]; 48 h) 0.2 | drug effect ([2]; 72 h) 0.127

c1cncc(NCc2ccc(-c3cc4ccncc4cc3OC3CCNCC3)s2)c1
inactive: drug effect ([2]; 24 h) 0.136 | drug effect ([2]; 48 h) 0.45
active: phenotypic severity score ([1]; 24 h) 3 | phenotypic severity score ([1]; 48 h) 3 | phenotypic severity score ([1]; 72 h) 4 | drug effect ([2]; 72 h) 0.556

O=C1Nc2ccc(Br)cc2C12NCCc1c2[nH]c2ccccc12 (centres undefined)
inactive: phenotypic severity score ([1]; 24 h) 0 | phenotypic severity score ([1]; 48 h) 0 | phenotypic severity score ([1]; 72 h) 0 | drug effect ([2]; 24 h) 0.05 | drug effect ([2]; 48 h) 0.0811 | drug effect ([2]; 72 h) 0.167

COc1cc(Br)cc2cc(C(=O)Nc3cccc(C(F)(F)F)c3)c(=O)oc12
inactive: phenotypic severity score ([1]; 24 h) 0 | phenotypic severity score ([1]; 48 h) 0 | phenotypic severity score ([1]; 72 h) 0 | drug effect ([2]; 24 h) 0.1 | drug effect ([2]; 48 h) 0.0556 | drug effect ([2]; 72 h) 0.0556

CCn1cnc2c(Nc3cc(F)cc(F)c3)nc(C#N)nc21
active: phenotypic severity score ([1]; 24 h) 4 | phenotypic severity score ([1]; 48 h) 4 | phenotypic severity score ([1]; 72 h) 4 | drug effect ([2]; 48 h) 0.889 | drug effect ([2]; 72 h) 0.75
inactive: drug effect ([2]; 24 h) 0.351

COc1cc(-c2cc(-c3ccc(S(C)(=O)=O)cc3)cnc2N)ccc1O
inactive: phenotypic severity score ([1]; 48 h) 1 | phenotypic severity score ([1]; 72 h) 1 | drug effect ([2]; 24 h) 0.1 | drug effect ([2]; 48 h) 0.189 | drug effect ([2]; 72 h) 0.152
active: phenotypic severity score ([1]; 24 h) 2

CN1CCCN(C(c2ccccc2)c2ccc(Cl)cc2)CC1 (centres undefined)
inactive: phenotypic severity score ([1]; 24 h) 0 | phenotypic severity score ([1]; 48 h) 0 | phenotypic severity score ([1]; 72 h) 0 | drug effect ([2]; 24 h) 0.455 | drug effect ([2]; 48 h) 0.05 | drug effect ([2]; 72 h) 0.263
67.9%: XTT viability [3]

Cc1ccccc1CN1CCC(O)(c2ccc(Cl)c(C(F)(F)F)c2)CC1
active: phenotypic severity score ([1]; 24 h) 2
inactive: phenotypic severity score ([1]; 48 h) 0 | phenotypic severity score ([1]; 72 h) 1 | drug effect ([2]; 24 h) 0.1 | drug effect ([2]; 48 h) 0.0556 | drug effect ([2]; 72 h) 0.188

CNc1cc(C)nc(C2CN(C(=O)c3n[nH]c4ccccc34)CCO2)c1 (centres undefined)
123%: XTT viability [3]
inactive: phenotypic severity score ([1]; 24 h) 0 | phenotypic severity score ([1]; 48 h) 0 | phenotypic severity score ([1]; 72 h) 0 | drug effect ([2]; 24 h) 0.158 | drug effect ([2]; 48 h) 0.167 | drug effect ([2]; 72 h) 0.125

Cc1ccc(S(=O)(=O)Nc2ccc(CN3CCN(C(=O)c4cccc(C#N)c4)CC3)cc2)cc1
inactive: phenotypic severity score ([1]; 24 h) 0 | phenotypic severity score ([1]; 48 h) 1 | phenotypic severity score ([1]; 72 h) 1 | drug effect ([2]; 24 h) 0.05 | drug effect ([2]; 48 h) 0.0556 | drug effect ([2]; 72 h) 0.0625
131%: XTT viability [3]

Nc1ncc(-c2ccc(C(F)(F)F)nc2)cc1-c1ccc(C(F)(F)F)nc1
79.3%: XTT viability [3]
inactive: phenotypic severity score ([1]; 24 h) 0 | phenotypic severity score ([1]; 48 h) 0 | phenotypic severity score ([1]; 72 h) 0 | drug effect ([2]; 24 h) 0.182 | drug effect ([2]; 48 h) 0.15 | drug effect ([2]; 72 h) 0.127
